Screens deposited in PubChem BioAssay by Fisher Drug Discovery Resource Center.
NPYLR7 agonist – activates Aedes aegypti NPYLR7 receptor | 270,000 tested, 0.15% active | activation, % at 10 µM | AID 1259423 | HEK293T NPYLR7/Galpha15, GCaMP6s calcium fluorescence; in the data active = activation above about 40%;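 note: 0% = vehicle and 100% = reference agonist at the receptor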
hcGAS lum – human cGAS inhibition; Q8N884; recombinant h-cGAS, ATP depletion, Kinase-Glo luminescence; inhibition, % at 12.5 µM; 290,000 tested, 0.081% active;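 note: 0% = vehicle reaction and 100% = reaction without DNA for no activity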
mcGAS lum – inhibitors of mouse cGAS | Q8C6L5 | recombinant cGAS, Kinase-Glo ATP depletion luminescence | inhibition, % at 12.5 µM | 160,000 tested, 0.15% active | AID 1259399;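 note: 0% = negative control wells and 100% = reference inhibitor with no enzyme activity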
Target sequence (Q8C6L5 whole entry, looked up): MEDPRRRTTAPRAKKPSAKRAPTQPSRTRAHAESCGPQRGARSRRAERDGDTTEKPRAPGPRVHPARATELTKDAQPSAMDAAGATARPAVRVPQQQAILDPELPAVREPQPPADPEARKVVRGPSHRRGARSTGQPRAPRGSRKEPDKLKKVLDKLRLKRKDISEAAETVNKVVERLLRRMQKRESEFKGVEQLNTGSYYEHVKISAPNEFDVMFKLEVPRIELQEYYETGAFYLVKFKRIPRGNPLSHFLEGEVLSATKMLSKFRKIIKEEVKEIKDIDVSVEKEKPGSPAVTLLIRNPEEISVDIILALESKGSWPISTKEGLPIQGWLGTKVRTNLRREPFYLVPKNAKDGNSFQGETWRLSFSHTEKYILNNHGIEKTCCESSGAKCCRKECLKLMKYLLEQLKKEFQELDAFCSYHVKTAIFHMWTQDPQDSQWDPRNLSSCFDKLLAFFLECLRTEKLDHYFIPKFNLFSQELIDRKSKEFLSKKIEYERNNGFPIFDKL
Starred values were filed as active, the others as inactive; . = no result given; ! = not confirmed by another sample. Shown are actives, neighbours in structure and some others; about 0.24% of the full set was active somewhere. Cut-off read from the data, not from the text of the source, unless noted: active = inhibition above about 40%; inactive = the rest.

SMILES	NPYLR7 agonist	hcGAS lum	mcGAS lum
Cc1cccc(C2=N/C(=C\c3cc4cc5c6c(c4oc3=O)CCCN6CCC5)C(=O)O2)c1	117*	-7	-7
O=C(CC(c1cccc([N+](=O)[O-])c1)c1c[nH]c2ccccc12)NC1CC1 (configuration not stated)	41*	-6	-5
S=c1[nH]nc(-c2cccs2)o1	-2	2	.
CCOC(=O)C1=C(C)N(C)C(=O)N(C)C1c1cccc(OC)c1OC (configuration not stated)	-1	-12	.
Cc1nc2c(=O)n(CC(=O)c3ccc4c(c3)OCO4)nc(-c3ccco3)c2s1	3	-1	-6
CCOc1ccc(-c2cc(C(=O)NCc3cc(C(F)(F)F)cc(C(F)(F)F)c3)c3ccccc3n2)cc1	25	-9	-7
O=C(Nc1nnc(SCc2cc(F)cc(F)c2)s1)C1CC1	-3	2	2
COc1cc(Br)c(O)c(/C=N\n2c(C)n[nH]c2=S)c1	134*	10	.
O=C(CN1CCOc2ccccc2C1)N1CC[C@H]2CC[C@@H](C1)N2	.	-3	-12
COc1ccc(CN2C(=O)c3ccccc3C2=O)cc1F	8	-1	.
CC(C)Nc1ncc(-c2nccn2CCc2cnc[nH]2)cn1	15	-2	.
S=c1[nH]nc(-c2sc3ccccc3c2Cl)o1	0	50*!	47*
O=C1SC(Nc2ccc(Br)cc2)C(=O)N1CCN1C(=O)c2ccccc2C1=O (configuration not stated)	11	-8	-4
CCC(C)NC(=O)CN(C)C(=O)c1csc(Nc2cccc(C(F)(F)F)c2)n1 (configuration not stated)	.	-9	-6
CC(=O)Nc1nc(COC(=O)c2[nH]c(C)c(C(=O)OC(C)C)c2C)cs1	46*	-4	-8
COc1ccccc1-n1c(Cc2ccccc2)nnc1SCc1nc(C(=O)N2CC3(C)CC2CC(C)(C)C3)cs1 (configuration not stated)	-5	-12	-5
S=c1n(CN2CCCC2c2ccccc2)cc2ccccn12 (configuration not stated)	13	55*	.
CC1(C)CC(c2nccn2CCOc2ccccc2)CCO1 (configuration not stated)	2	-5	.
COc1cc(NS(=O)(=O)NCc2ccccc2)cc(OC)c1	6	-5	.
O=C1CNc2c(c(=O)oc3ccccc23)N1	2	52*	.
CC(C(=O)Nc1ccc(F)c(F)c1)N1CCC(C(=O)N2CCCC2)CC1 (configuration not stated)	14	-8	-8
O=C1/C(=C/c2cc3ccccc3o2)Oc2c1ccc(O)c2CN1CCN(CCO)CC1	108*	5	5
O=C1NC(=S)SC1=Cc1ccc(F)c(F)c1	6	12	36
O=C1C(=Cc2ccc(OC(F)F)cc2OC(F)F)Oc2cc(O)ccc21	41*	-5	.
Cc1nc(Sc2nnc3ccccn23)c2c3c(sc2n1)CCCC3	43*	-3	-7
SMILES	NPYLR7 agonist	hcGAS lum	mcGAS lum
C=CC(=O)N1CCN(c2nc3ccccc3nc2C(=O)OCC)CC1	12	-10	-4
COc1ccccc1CN(C)C(=O)CS(=O)Cc1cccc(Br)c1 (configuration not stated)	5	-11	.
Cc1cccc(CC(=O)Oc2coc(CSc3nc(C)cc(C)n3)cc2=O)c1	-15	2	26
O=c1oc2c(CN3CCN(CCO)CC3)c(O)ccc2cc1-c1ccccc1	4	-8	-8
O=C(O)C1(C(=O)O)CCC1.[NH2-].[NH2-].[Pt+2]	2	0	-4
CCOc1cc(C=C2N=C(c3ccc(Cl)cc3)OC2=O)ccc1OCC(=O)N(C)C	18	-8	-8
COCCN(Cc1cccc(OC)c1)CC(O)COc1ccc(OC)cc1 (configuration not stated)	11	-1	-2
Cn1c(-c2ccncc2)nn(CN2CCN(c3ccccc3)CC2)c1=S	8	-4	.
Cc1cc(O)c(CN2CCN(C)CC2)c2c1C(=O)/C(=C/c1cccs1)O2	49*	-2	-6
COc1ccc(C2CCCCCN2CCn2nc3ccccn3c2=O)cc1 (configuration not stated)	6	-7	.
O=C(c1cccnc1Cl)N1CCN(C(c2ccccc2)c2ccc(Br)cc2)CC1 (configuration not stated)	-4	-5	-7
Cc1cc(O)c(CN2CCOCC2)c2c1C(=O)/C(=C/c1cc3ccccc3o1)O2	28	-1	-3
COc1cccc(O)c1CN1CCC2(CCN(C)C2)CC1	1	-4	-11
CCOC(=O)c1cc(C(=O)OCC)c2c(C)cc(C)cc(C)c1-2	-7	-27	.
O=C1CSC(=S)N1N=Cc1ccc([N+](=O)[O-])o1	3	4	59*
CC(C)(Nc1ccccc1)C(=O)NC1CC(=O)N(C2CCCCCC2)C1 (configuration not stated)	12	-2	-17
O=C(CCl)Nc1cc([N+](=O)[O-])ccc1Cl	-6	-2	52*
